Growth inhibition data for 15 compounds are collected here from PubChem BioAssay (NCI).

Each structure is given as a SMILES string. Where “and” joins values, the source holds several entries; their conditions need not be identical. Equal entries are not always repeated. This is part of a sample that, as a whole, favours compounds with a hit. Of some 79,000 tested, about 15% had one in any assay. Some structures have more than one record in an assay (separate samples or runs), and their calls can disagree. Calls of active or inactive are those of the source. Rule as the data show it: active = growth inhibition above about 70%; inactive = the rest.

Test [1] in a line: NCI Yeast Anticancer Drug Screen. Data for the rad50 strain (AID 155).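 Also: 0% = growth of vehicle-only cultures of the same strain.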 The following applies: S. cerevisiae rad50 strain growth inhibition; at 50.0 µM; stronger effect = higher value. The method, boiled down: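 Vehicle-treated cultures provide the reference for the growth inhibition reported for compound-exposed, repair-deficient yeast.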
A short description of test [2]: NCI Yeast Anticancer Drug Screen. Data for the mec2-1 strain (AID 157). The following applies: S. cerevisiae mec2-1 strain, at 50.0 µM, stronger effect = higher value. The procedure, abridged: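 Using mec2-1 yeast: add compound, measure growth, express inhibition versus vehicle-treated cultures.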
The nature of test [3]: NCI Yeast Anticancer Drug Screen. Data for the sgs1 mgt1 strain (AID 161).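 Also: 0% = growth of cultures given vehicle only.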 The settings on record: S. cerevisiae sgs1 mgt1 strain, at 50.0 µM, stronger effect = higher value. The method, boiled down: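 Compounds are added to genetically altered yeast, and growth is compared with cultures given vehicle alone to give percent inhibition.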
Test [4] is described as follows: NCI Yeast Anticancer Drug Screen. Data for the cln2 rad14 strain (AID 165).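 Also: 0% = growth equal to vehicle treated cultures.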 The following applies: S. cerevisiae cln2 rad14 strain, at 50.0 µM, stronger effect = higher value. The method, boiled down:
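Yeast strain cln2 rad14, bearing defects in cell cycle control and DNA repair, serves as the test system; values reflect growth inhibition compared with vehicle.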

Test [5] is described as follows: NCI Yeast Anticancer Drug Screen. Data for the bub3 strain (AID 167). The settings on record: S. cerevisiae bub3 mutant strain, at 50.0 µM, stronger effect = higher value. The procedure, abridged: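 Mutant yeast screening strain plus compound; vehicle-treated cultures serve as the 0% inhibition reference.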
Test [6] can be described thus: NCI Yeast Anticancer Drug Screen. Data for the mlh1 rad18 strain (AID 175). The following applies: S. cerevisiae mlh1 rad18 strain growth inhibition; at 50.0 µM; stronger effect = higher value. The procedure, abridged: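 Steps: expose repair-defective yeast to compound; measure growth; express inhibition against vehicle-treated controls.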

As to `O=[N+]([O-])c1ccc2[nH]c(=S)[nH]c(=S)c2c1`, the growth inhibition is -27.1% (inactive) and 17.1% (inactive) in test [1]; -49.4% (inactive) and 35.7% (inactive) in test [2]; 5.25% (inactive) and 51% (inactive) in test [3]; 7.7% (inactive) and 36.5% (inactive) in test [4]; -5.7% (inactive) and -1.3% (inactive) in test [5]; 12.2% (inactive) and 16.4% (inactive) in test [6].

For the compound `c1ccc(C(c2ccccc2)N2CCCC2)cc1`, the growth inhibition in test [1] was -4.05% (inactive) and 7.15% (inactive); in test [2], -14.7% (inactive) and 10.8% (inactive); in test [3] it was -5.7% (inactive) and 4.6% (inactive); in test [4], 41.1% (inactive) and -0.2% (inactive); in test [5] it was 2.25% (inactive) and 3.7% (inactive); in test [6], 25.9% (inactive) and -7% (inactive).

Regarding `Oc1ccc2ccccc2c1CNCc1c(O)ccc2ccccc12`, the growth inhibition is -1.45% (inactive) and 2.85% (inactive) in test [1]; -7.9% (inactive) and -34.8% (inactive) in test [2]; 6% (inactive) and 1.7% (inactive) in test [3]; -23.4% (inactive) and -2.4% (inactive) in test [4]; 26.5% (inactive) and -20.8% (inactive) in test [5]; -8.15% (inactive) and -9.85% (inactive) in test [6].

On to `CC(CCC(=O)O)C(=O)O` (stereo not given), for which the growth inhibition is -16% (inactive) and 17.4% (inactive) in test [1]; -7.65% (inactive) and -15.8% (inactive) in test [2]; -8.6% (inactive) and -4.6% (inactive) in test [3]; -5.7% (inactive) and 0.25% (inactive) in test [4]; 4.95% (inactive) and 11.3% (inactive) in test [5]; -8.5% (inactive) and 9.8% (inactive) in test [6].

Take `C=CCC1=C(C)C(OC(=O)C=C(C)C)CC1=O` (stereo not given): the growth inhibition in test [1] is 19.8% (inactive) and -4.3% (inactive); in test [2], -4% (inactive) and -13.8% (inactive); in test [3], -6.15% (inactive) and -6% (inactive); in test [4], 0.25% (inactive) and -26.2% (inactive); in test [5] it was 3.6% (inactive) and -13.3% (inactive); in test [6], -22% (inactive) and -37% (inactive).

As for `CCCCCCCCCCCCCCCC[N+](C)(C)CCOC(C)=O`, the growth inhibition in test [1] was 99.2% (active) and 99% (active); in test [2], 99.5% (active); in test [3] it was 99.5% (active); in test [4], 98.9% (active) and 98.8% (active); in test [5], 99.2% (active) and 99.3% (active); in test [6], 99.5% (active) and 99.4% (active).

Regarding `O=C(O)C1CC[N-]CC1.O=C(O)C1CC[N-]CC1.[Cl][Pt+2][Cl]`, the growth inhibition in test [1] is 14.8% (inactive) and -3.75% (inactive); in test [2], 13.6% (inactive) and -0.6% (inactive); in test [3] it was 24.4% (inactive) and -1.25% (inactive); in test [4], -5.25% (inactive) and -42.3% (inactive); in test [5], -5.8% (inactive) and -2.85% (inactive); in test [6], 17.5% (inactive) and 5.45% (inactive).

For `O=C(Oc1ccc(Br)cc1)c1ccccc1`, the growth inhibition is 0.75% (inactive) and 5.6% (inactive) in test [1]; -12.8% (inactive) and -7.05% (inactive) in test [2]; -4.35% (inactive) and -0.05% (inactive) in test [3]; -13.9% (inactive) and -27.1% (inactive) in test [4]; 30.9% (inactive) and 13.7% (inactive) in test [5]; -6.1% (inactive) and 29.4% (inactive) in test [6].

Consider `O=C1C=CC(=O)O1` (tested in a mixture with another compound), for which the growth inhibition in test [1] is 13.5% (inactive) and 5.85% (inactive); in test [2], 18% (inactive) and 1.85% (inactive); in test [3] it was 10.6% (inactive) and 2.55% (inactive); in test [4], 38.1% (inactive) and 4.45% (inactive); in test [5], 30.9% (inactive) and 17% (inactive); in test [6], 22.4% (inactive) and 13.3% (inactive).

`COc1cc(-c2[o+]c3cc(O)cc(O)c3cc2O)cc(O)c1O`: the growth inhibition is 28.6% (inactive) and 0.3% (inactive) in test [1]; 17.6% (inactive) and -25.1% (inactive) in test [2]; 23.1% (inactive) and 0.7% (inactive) in test [3]; 12.5% (inactive) and -24.9% (inactive) in test [4]; 19.6% (inactive) and 19.1% (inactive) in test [5]; 30.2% (inactive) and 24.2% (inactive) in test [6].

`COc1c2c(cc(O)c1C(C)=O)OC(C)(C)C=C2`: the growth inhibition in test [1] was -4.8% (inactive) and 16.6% (inactive); in test [2], -37.5% (inactive) and -36.5% (inactive); in test [3], -11.6% (inactive) and 16% (inactive); in test [4], -14.9% (inactive) and 11.6% (inactive); in test [5], -12.1% (inactive) and 18.1% (inactive); in test [6], -15% (inactive) and 5.85% (inactive).

On to `O=C(O)c1cccc(S(=O)(=O)O)c1`, for which the growth inhibition in test [1] is -22.6% (inactive) and -9.2% (inactive); in test [2], -40.5% (inactive) and -8.4% (inactive); in test [3], -1.2% (inactive) and -9.2% (inactive); in test [4], -14.1% (inactive) and 13% (inactive); in test [5], -2.05% (inactive) and 0% (inactive); in test [6], 0.4% (inactive) and 2.45% (inactive).

With `COc1ccc2c(c1)-c1nn(CCCN(C)C)c3ccc([N+](=O)[O-])c(c13)N2`, the growth inhibition is 76.2% (active) and 67.2% (inactive) in test [1]; 8% (inactive) and 12.3% (inactive) in test [2]; 23.9% (inactive) and -28.4% (inactive) in test [3]; 10.7% (inactive) and 20.6% (inactive) in test [4]; 27.8% (inactive) and -60.1% (inactive) in test [5]; 39.7% (inactive) and 28.5% (inactive) in test [6].

In the case of `CCOC1(C)OC2OC(COC(c3ccccc3)(c3ccccc3)c3ccccc3)C(O)C(O)C2O1` (stereo not given), the growth inhibition was 63% (inactive) and 48.6% (inactive) in test [1]; 28.9% (inactive) and 6.85% (inactive) in test [2]; 95.2% (active) and 54.7% (inactive) in test [3]; 24.9% (inactive) and 28.4% (inactive) in test [4]; 76.2% (active) and 27.6% (inactive) in test [5]; 50.9% (inactive) and 50% (inactive) in test [6].

For the compound `Cc1nc2ccc(Br)cc2c(=O)n1-c1ccc(NC2OC(CO)C(O)C(O)C2O)cc1` (stereo not given), the growth inhibition in test [1] is 49.9% (inactive) and -0.75% (inactive); in test [2], 36.6% (inactive) and -23.4% (inactive); in test [3], -33.1% (inactive) and 0.7% (inactive); in test [4] it was -3.65% (inactive) and -35.2% (inactive); in test [5], -49.1% (inactive) and -7.65% (inactive); in test [6], -60.5% (inactive) and -10.8% (inactive).
